The sample as a whole holds a higher share of hits than the screen did.
Artemis endo inh: inhibitors of human Artemis endonuclease activity; AID 686954; recombinant Artemis, quenched FAM hairpin cleavage fluorescence; 30,000 compounds, 0.78% hits; inhibition, % at 10 µM;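 active = at 10 µM dose, at least 30% inhibition, measured as corrected fluorescence normalized to stimulator and neutral control wells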
Target sequence (Q96SD1 whole entry, looked up): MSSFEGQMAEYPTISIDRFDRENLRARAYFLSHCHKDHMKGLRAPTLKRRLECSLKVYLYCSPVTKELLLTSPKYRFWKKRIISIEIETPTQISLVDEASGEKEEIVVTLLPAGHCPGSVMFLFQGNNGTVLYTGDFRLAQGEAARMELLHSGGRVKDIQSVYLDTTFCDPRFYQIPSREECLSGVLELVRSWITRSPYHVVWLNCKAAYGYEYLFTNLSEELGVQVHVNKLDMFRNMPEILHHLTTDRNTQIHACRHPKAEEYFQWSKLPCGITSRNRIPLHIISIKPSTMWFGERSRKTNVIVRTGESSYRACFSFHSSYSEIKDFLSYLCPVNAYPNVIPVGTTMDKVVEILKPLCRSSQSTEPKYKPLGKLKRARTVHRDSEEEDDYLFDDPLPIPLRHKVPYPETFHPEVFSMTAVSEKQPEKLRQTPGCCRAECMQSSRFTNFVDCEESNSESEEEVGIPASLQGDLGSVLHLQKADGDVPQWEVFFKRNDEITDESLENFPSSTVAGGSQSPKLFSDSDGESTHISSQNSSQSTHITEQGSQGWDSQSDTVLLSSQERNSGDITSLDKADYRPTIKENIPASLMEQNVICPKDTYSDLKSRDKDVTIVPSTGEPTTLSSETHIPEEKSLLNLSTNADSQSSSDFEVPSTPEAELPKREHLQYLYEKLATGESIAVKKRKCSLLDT
Numbers stand for hits; . = inactive.

SMILES	Artemis endo inh
CC1(C)Cc2c(cnn2-c2ccccc2)-c2c1c1ccccc1n2CC(O)CBr (stereo unspecified)	.
Cc1ccc(NC(=O)CC2SC(=O)N(c3ccccc3)C2=O)cc1 (stereo unspecified)	.
O=C(Nc1ccc(N2CCCCC2)cc1)c1ccc(F)cc1	.
N#Cc1c(NC(=O)CCn2cnc3ccccc3c2=O)oc(-c2ccccc2)c1-c1ccccc1	.
CC(=O)N(Cc1ccc(F)cc1)C1=C(NCc2ccccc2)C(=O)c2ccccc2C1=O	39.3
O=C(Nc1ccc(Cl)c(Cl)c1)OCCNC(=O)c1cccc(Cl)c1	.
C=CCOC(=O)C(C#N)c1nc2ccccc2nc1N1CCN(Cc2ccccc2)CC1 (stereo unspecified)	.
COC(=O)c1ccccc1NC(=O)c1cc2ncc(Br)cn2n1	.
CCOC(=O)c1cnn(-c2cc(Oc3ccccc3C)ncn2)c1N	.
Cc1[nH]n2c(=O)c3c(nc2c1-c1ccccc1)CCC3	.
Cc1csc(SCC(=O)c2c(N)n(C)c(=O)n(C)c2=O)n1	.
O=C1C2ON(c3ccc(Cl)cc3)C(c3ccco3)C2C(=O)N1c1ccccc1 (stereo unspecified)	.
COc1cc(/C=N/NC(=O)C2c3ccccc3Oc3ccccc32)ccc1O	.
O=C1C(N2CCOCC2)=C(n2nnc3ccccc32)C(=O)c2ccccc21	36
N#Cc1ccccc1Sc1ccccc1C(=O)Nc1ccccc1	.
CCOC(=O)N1CCN(c2nc3ccccc3nc2C(C#N)S(=O)(=O)c2ccc(C)cc2)CC1 (stereo unspecified)	33
COc1cccc(-c2csc(NC(C)=O)n2)c1	.
CC(NC(=O)Nc1ccccc1O)(C(F)(F)F)C(F)(F)F	.
C=CCSC1=N/C(=C\c2ccc(C)o2)C(=O)S1	.
Cc1cc(C)nc(NC(=O)C(C)C)n1	.
O=S1(=O)C=C(SCc2cccc(Cl)c2)Nc2ccccc21	.
Cn1c(-c2ccc(C=O)s2)nc2c3ccccc3c3ccccc3c21	46.1
COc1ccc(F)cc1S(=O)(=O)Nc1ccc(C)cc1	.
CSc1nnc2c3cc(C)ccc3n(Cc3ccccc3)c2n1	37.3
COC(=O)c1cc(OC)c(OC)cc1N=CC1=C(O)CC(C)(C)CC1=O	.
SMILES	Artemis endo inh
O=C(O)CCN1C(=O)/C(=C/c2ccc(-c3nc4ccccc4s3)o2)SC1=S	.
COc1cccc(-c2cn3nc4c(nc3n2)CCCC4)c1	35.6
CCOc1cccc(-c2nn3c(-c4cc(C)[nH]n4)nnc3s2)c1	.
COc1ccc(CCNC(=O)c2ccc(CNS(=O)(=O)c3cc(C)ccc3C)cc2)cc1OC	.
CCOC(=O)CCNC(C(=O)OCC)c1ccccc1 (stereo unspecified)	.
CCOC(=O)Cc1cc(=O)n2[nH]c(C)c(-c3ccc(OC)cc3)c2n1	.
CCN(CC)S(=O)(=O)c1ccc(NC(=O)CC(NC(C)=O)c2ccccc2)cc1 (stereo unspecified)	.
C/C(CCc1ccc2c(c1)OCO2)=N\N=C(/N)SC1CC(=O)N(c2ccccc2F)C1=O (stereo unspecified)	.
CCNC(=O)CSc1ncnc2sccc12	.
COc1cccc(-c2cc(C(F)(F)F)n3ncc(C(=O)O)c3n2)c1	.
O=C(Nc1cccc2nsnc12)c1ccc2c(c1)OCO2	.
O=c1oc2ccccc2n1CSc1nc2ccccc2s1	.
CCNc1nc2nonc2nc1NCC	.
O=S(=O)(Cc1ccc(Cl)cc1)c1ccccc1-c1nnc(-c2ccc(Cl)cc2)o1	.
CCOc1cc(/C=C2\N=C(SC)SC2=O)cc([N+](=O)[O-])c1OC(C)=O	33.4
COc1cc(NC(=O)C2CCCCC2)c(OC)cc1NC(=O)CN1CCCCC1	.
Cc1ccc2c(CC(=O)O)coc2c1C	.
COc1ccc(-c2nc(N)nc(C)c2Oc2ccccc2Br)c(O)c1	.
COc1ccc(NC(=O)CSc2nc3c(cc2C#N)CN(C)CC3)cc1	37.0
COc1ccc(OC)c(N=C(C)C2=C(O)COC2=O)c1	.
CSc1ccc(/C=N/NC(=O)c2cccc(O)c2)cc1	.
C=CCNc1nc(N2CCCCC2)c(C#N)c2c1CN(Cc1ccccc1)CC2	.
O=C(Nc1ncc2c(n1)CC(c1ccco1)CC2=O)c1ccccc1 (stereo unspecified)	.
CCOc1c(OC(C)=O)ccc(/C=C2\N=C(SCC)SC2=O)c1[N+](=O)[O-]	30.1
COc1cccc(N=Nc2c(N)[nH]n3c(=O)cc(-c4ccccc4)nc23)c1	36.3
SMILES	Artemis endo inh
COc1ccc(-c2c(C#N)c(SCC(=O)Nc3ccccc3)nc3c2CCCC3)cc1	.
NC(=O)C1CCN(C(c2ccccc2Cl)c2nnnn2Cc2ccc3c(c2)OCO3)CC1 (stereo unspecified)	.
Cn1c(NCc2ccccc2)cc(=O)n(C)c1=O	.
CCOC(=O)C1=C(CSc2nc(-c3ccccc3)ccc2C#N)OC(N)=C(C#N)C1c1ccc(OC)cc1 (stereo unspecified)	.
Cc1nc2sc(C(c3cccc(F)c3)N3CCCC(C)C3)c(O)n2n1 (stereo unspecified)	.
CCOc1ccc(C(=O)Nc2ccc(N3CCCC3)cc2)cc1	.
Cc1ccc(S(=O)(=O)NC(=O)NCCCCNC(=O)NS(=O)(=O)c2ccc(C)cc2)cc1	.
COc1cccc(/C=N/Nc2nc(Nc3ccccc3)nc(-n3nc(C)cc3C)n2)c1O	96
COC(=O)CN(C(=O)CSc1nnc(-c2cccc(OC)c2)o1)c1ccc(OC)cc1	34
O=C(NCCO)c1ccc2nc(-c3ccco3)c(-c3ccco3)nc2c1	37.8
Oc1ccc2ccccc2c1C=Nc1ccccc1-c1nc2ccccc2[nH]1	.
COc1cccc(OC)c1-c1nn2c(-c3cc(-c4ccccc4)n[nH]3)nnc2s1	80.2
Cn1c(-c2ccccc2)cc2c3no[n+]([O-])c3ccc21	.
N/C(COc1cccc(C(F)(F)F)c1)=N\NC(=O)c1cccnc1Oc1ccccc1	.
O=C1c2ccccc2C(=O)N1CSc1nnc2c3ccccc3n(CCc3ccccc3)c2n1	.
O=C(CSc1ncn[nH]1)NCCCc1ccccc1	.
Nc1[nH]n2c(=O)cc(-c3ccccc3)nc2c1N=Nc1ccccc1	47
COc1cc2ccccc2cc1C(=O)Nc1cccnc1	.
Clc1cccc(Cl)c1CSc1nnc(-c2sccc2-n2cccc2)o1	.
O=C(CCCN1C(=O)c2ccccc2C1=O)OC1CSCC1NC(=O)c1ccccc1 (stereo unspecified)	.
CC(C)(C)C1CCc2c(sc(NC(=O)c3cccs3)c2C(=O)N2CCCCC2)C1 (stereo unspecified)	.
COc1cc(NC(=O)c2ncn[nH]2)cc(OC)c1OC	.
O=C(NCc1ccco1)c1ccc2snnc2c1	.
CC(C)N(CCNC(=O)C1CCC(=O)N1Cc1ccc(F)cc1)Cc1ccccc1 (stereo unspecified)	.
O=C(Nn1nnnc1Nc1ccccc1)C12CC3CC(CC(C3)C1)C2	.
SMILES	Artemis endo inh
CS(=O)(=O)N(CC(=O)NCc1ccc2c(c1)OCO2)Cc1ccc(Cl)cc1	.
CCc1nnc(NC(=O)C2c3ccccc3Oc3ccccc32)s1	.
CC1(C)CC(=O)CC(=Nc2ccc(C(=O)O)cc2)C1	.
CCOC(=O)C1CCCN(Cc2nc(N)nc(Nc3ccc(Cl)cc3)n2)C1 (stereo unspecified)	33.6
Cc1cccc(Nc2ncc3c(n2)CC(c2ccco2)CC3=O)c1 (stereo unspecified)	.
Cc1ccc(-c2n[nH]c(=S)n2/N=C/C=C\c2ccccc2[N+](=O)[O-])cc1	.
CC(C)Cn1c(=O)c2c(nc3n2CCCN3CCc2ccccc2)n(C)c1=O	.
Cn1c(=O)n(CC(=O)OCc2ccccc2)c(=O)c2c1nc1n2CCCN1C1CCCCC1	.
COc1cc(Cl)ccc1NC(=O)COc1ccccc1C(=O)N1CCN(c2ccc(O)cc2)CC1	.
CC(=O)C1=C(C)NC(C)=C(C(C)=O)C1c1ccc(-c2ccccc2Cl)o1	.
CNc1nc(C)cc(C)c1S(=O)(=O)c1ccc(C)cc1	.

Bioassay records: PubChem, Sanford-Burnham Center for Chemical Genomics
